Bioassay records from PubChem BioAssay.
Only some compounds are listed: those with a hit (about 7.1% of all), similar ones and a draw of the others.
IL1B secr inh: qHTS for Inhibitors of Inflammasome Signaling: IL-1-beta AlphaLISA Primary Screen. THP-1 LPS/ATP IL-1B secretion, AlphaLISA, 16 h; active compounds read low. activity change, % at 57.5 µM. 360,000 tested, 4.7% active; in the data active = activity change below about -50%; inconclusive = mostly about -30% to -49%
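Secreted IL-1B measured by AlphaLISA bead assay after 16 h compound exposure of THP-1 cells; compounds (final up to 57.5 uM) added 1 h before LPS (250 ng/mL) and ATP (1.25 mM) stimulation; lower signal means less secretion.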
ATXN viability: Viability Counterscreen for Primary qHTS for Inhibitors of ATXN expression; S2 cells (HEK-293 line with an ATXN2-luciferase reporter) viability, CellTiter-Fluor protease fluorescence, 24 h; Potency, µM (titrated, usually from 56.7 µM), hits mostly cytotoxic; 400,000 tested, 0.49% active; also: nearly all actives have a fitted effect of over 40% in size
SW480 rereplic: A quantitative high throughput screen for small molecules that induce DNA re-replication in SW480 colon adenocarcinoma cells. AID 624297, 2012. SW480 DNA re-replication, Hoechst DNA content imaging, 48 h. 340,000 tested, 1.8% active. Potency, µM (titrated, usually from 46.1 µM), actives largely listed as activators; also: nearly all actives have a fitted effect of over 55% in size
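Hoechst fluorescence of nuclei (405 nm excitation, 500-530 nm emission) measured by plate-scanning imager after 48 hr compound exposure at 37 C; re-replication scored as increased number of nuclei with elevated intensity.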
ATXN2 expr inh: Primary qHTS for Inhibitors of ATXN expression; HEK-293 ATXN2-luciferase reporter, luminescence, 24 h; Potency, µM (series often up to 57 µM), actives largely listed as inhibitors; 360,000 tested, 0.72% active; AID 1745845, 2022; also: nearly all actives have a fitted effect of over 55% in size
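qHTS (up to 57 uM final) was run with 24 h compound exposure of reporter cells at 37 °C. Each well was multiplexed: SteadyGlo luminescence measured ATXN2-luciferase expression after a fluorogenic Gly-Phe-AFC viability readout (25 uM final).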
PINK1 expr mod: A Quantitative High throughput Screen to Identify Chemical Modulators of PINK1 Expression | PINK1 immunofluorescence, high-content cytometry, 24 h | Potency, µM (highest dose often 76.6 µM), usual class: activators | 410,000 tested, 0.2% active | AID 624263, 2012; active = well fitted activation curve with a large enough effect; inconclusive = small, poorly fitted or top-dose-only effect; cell line not stated here; also: nearly all actives have a fitted effect of over 65% in size
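Stable cell line, 250 cells/well, 12 h attachment; compounds pinned at 5 concentrations, 24 h; CCCP control. Fixed with nuclear dye, primary antibodies 12 h at 10 degrees C, secondary plus cell stain; laser-scanning cytometer read.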
MCF10A rerep: A quantitative high throughput screen for small molecules that induce DNA re-replication in MCF 10a normal breast cells. MCF 10A DNA re-replication, Hoechst nuclear intensity, 48 h. AID 624296, 2012. 350,000 tested, 2.9% active. Potency, µM (titrated, usually from 46.1 µM), most hits filed as activators; also: nearly all actives have a fitted effect of over 50% in size
Each line names hits and unclear results; the compound was inactive in the other large screens; ! = repeats disagree. Unless noted, calls follow the shape of the dose curve; as a rule, active = well fitted curve in the direction sought with a large enough effect; inconclusive = small, poorly fitted or top-dose-only effect, or another doubt; inactive = no such curve, though single readings can be large; an effect the other way counts as inactive or inconclusive.

Cc1cc(Br)ccc1NC(=O)c1sc2ncnc(N3CCN(c4ccccn4)CC3)c2c1C	IL1B secr inh -77, SW480 rereplic 15µM, MCF10A rerep 7.3µM
Cc1c(C#N)c(O)n(CCO)c(=O)c1N=Nc1ccc2c(c1)COC2=O	IL1B secr inh -57, ATXN viability inconclusive, MCF10A rerep inconclusive
CC(NC(=O)c1cccnc1)c1nnc2n1CCN(Cc1ccc(F)cc1F)CC2 (configuration not stated)	none (no result: IL1B secr inh, SW480 rereplic, ATXN2 expr inh, MCF10A rerep)
O=S(=O)(CCOc1ccccc1)c1nc2ccccc2[nH]1	MCF10A rerep 5.8µM
NC(=O)C1(Nc2ccc(-c3ccc(Br)cc3)cc2)CCCC1	ATXN viability inconclusive, MCF10A rerep inconclusive
CC(C)(CNC(=O)c1cnn(-c2nccc(-c3cc4ccccc4o3)n2)c1C1CC1)N1CCOCC1	none (no result: IL1B secr inh, SW480 rereplic, ATXN2 expr inh, MCF10A rerep)
Cc1c(-c2cccc(Cl)c2)nc2ccccc2c1C(=O)OCC(=O)Nc1ccc2c(c1)OCO2	IL1B secr inh -59.1, ATXN viability inconclusive, ATXN2 expr inh inconclusive
Cc1cc(-c2ccnc(-n3ncc(C(=O)N4CCCCC4c4cccnc4)c3C3CC3)n2)c(C)s1 (configuration not stated)	none (no result: IL1B secr inh, SW480 rereplic, ATXN2 expr inh, MCF10A rerep)
Cc1ccc(-n2nc(C)c3c(C(=O)Nc4ccc(C)cc4Cl)cc(C)nc32)cc1	none (no result: IL1B secr inh, SW480 rereplic, MCF10A rerep)
O=C(Nc1ccc(Nc2ccccc2)cc1)c1c(F)c(F)c(F)c(F)c1F	IL1B secr inh -68.4
CC1CCN(S(=O)(=O)c2cccc(C(=O)Nc3ccccc3)c2)CC1	IL1B secr inh -54.2
O=C(O)c1ccccc1OC(C(=O)Nc1cc(Cl)cc(Cl)c1)c1ccccc1 (configuration not stated)	SW480 rereplic inconclusive, MCF10A rerep 21µM
COc1ccc(CCN=C(N)C(C)c2ccccc2)cc1OC (configuration not stated)	none
COc1ccc(O)c(C(=O)CC(=O)c2ccccc2C)c1	SW480 rereplic 21µM, MCF10A rerep inconclusive
COCc1c(C(=O)NC2CCOC(C)(C)C2)cnn1-c1nccc(-c2cccs2)n1 (configuration not stated)	none (no result: IL1B secr inh, SW480 rereplic, ATXN2 expr inh, MCF10A rerep)
Cc1cc(C(=O)CN2C(=O)NC3(CCCCC3C)C2=O)c(C)n1Cc1cccs1 (configuration not stated)	none
CC(CC(=O)Nc1ncc([N+](=O)[O-])s1)c1ccccc1 (configuration not stated)	IL1B secr inh -63, ATXN viability inconclusive, PINK1 expr mod inconclusive
CCN(CC)CCN(C)Cc1nc(C(c2ccccc2)c2ccccc2)no1	IL1B secr inh -64, SW480 rereplic inconclusive, MCF10A rerep inconclusive
CCOC(=O)c1cccc(NC(=O)C2CCCN(S(=O)(=O)c3cc(Br)cc4c3N(C(=O)CC)CC4)C2)c1 (configuration not stated)	none (no result: IL1B secr inh, SW480 rereplic, MCF10A rerep)
Cc1ccc(S(=O)(=O)N2C[C@H]3C(=O)C[C@@H](c4cccs4)N(S(=O)(=O)c4ccc(C)cc4)[C@H]3C[C@H]2c2ccccc2)cc1	IL1B secr inh -58 (no result: SW480 rereplic, MCF10A rerep)
CC(C)(C)c1cc(NC(=O)Nc2ccc(Br)cc2Cl)no1	IL1B secr inh -57, MCF10A rerep inconclusive
O=C(c1sccc1Br)N1CCN(Cc2ccc3c(c2)OCO3)CC1	IL1B secr inh -71
CCCCNC(=O)C1(C)CCN1C(=O)c1cc(-c2cccs2)oc1C (configuration not stated)	IL1B secr inh -104 (no result: SW480 rereplic, MCF10A rerep)
COc1cc(-c2ccc3oc(-c4ccsc4)cc(=O)c3c2)cc(OC)c1OC	IL1B secr inh -58, ATXN viability inconclusive, ATXN2 expr inh inconclusive, MCF10A rerep inconclusive
O=C(COc1ccc(Cl)cc1)c1ccc(O)cc1O	IL1B secr inh -66.6
COc1ccccc1C(=O)NCC1(c2ccccc2)CCCC1	IL1B secr inh -76.9, SW480 rereplic inconclusive
Cc1ccc(NC(=S)Nc2cccc3cnccc23)cc1C	IL1B secr inh -78
CCOCCCNC(=S)N1CCN(c2nc(-c3ccccc3)cs2)CC1	IL1B secr inh inconclusive, ATXN2 expr inh inconclusive, MCF10A rerep inconclusive
Cc1cccc(NC(=O)CSc2nc3ccccc3c3nc(CCc4c(C)n[nH]c4C)nn23)c1	ATXN viability 16µM, SW480 rereplic inconclusive, ATXN2 expr inh 32µM!, MCF10A rerep 7.3µM
O=C(NS(=O)(=O)c1ccc(Cl)cc1)c1ccccc1	none
O=C(COc1ccc2ccccc2c1)Nc1ccc2c3c(cccc13)CC2	MCF10A rerep 21µM
Cc1ccc2c(c1)sc(-c1ccc(N(C)C)cc1)[n+]2C	IL1B secr inh inconclusive, ATXN viability inconclusive, SW480 rereplic 13µM, PINK1 expr mod inconclusive, MCF10A rerep 12µM (no result: ATXN2 expr inh)
COc1ccc(-c2nnc3ccc(SC(C)C)nn23)cc1OC	none (no result: IL1B secr inh, ATXN viability, SW480 rereplic, ATXN2 expr inh, MCF10A rerep)
COc1ccc(-c2noc(CCC(=O)NCc3ccc(OC)cc3OC)n2)cc1	none (no result: IL1B secr inh, SW480 rereplic, MCF10A rerep)
COc1cccc(C(=O)Nc2nnc(S(=O)(=O)N3CCCc4ccccc43)s2)c1	none (no result: IL1B secr inh, SW480 rereplic, MCF10A rerep)
COC(=O)CCC(C)C1CCC2C3CCC4CC(O)CCC4(C)C3CC(O)C12C (configuration not stated)	ATXN viability inconclusive, ATXN2 expr inh inconclusive, MCF10A rerep 21µM
Cc1ccc2[nH]c(=O)c3cc(C(=O)NCCCN4CCC(C)CC4)sc3c2c1	ATXN viability 20µM, ATXN2 expr inh 28µM (no result: IL1B secr inh, SW480 rereplic, MCF10A rerep)
N#Cc1ccccc1COC(=O)c1ccc2c(c1)OCO2	MCF10A rerep inconclusive (no result: ATXN2 expr inh)
CC1CN(c2ccc([N+](=O)[O-])c(NCCOc3ccccc3)c2)CC(C)N1 (configuration not stated)	IL1B secr inh -59, ATXN viability inconclusive, ATXN2 expr inh inconclusive
